Results: PubChem BioAssay (NCI)
Compounds without any hit were thinned out: in the full panel of roughly 79,000, 15% have a hit. Values without a mark were called inactive. The source made the active and inactive calls. Cut-off read from the data, not from the text of the source: active = growth inhibition above about 70%; inactive = the rest.

How the values were obtained:
[1] = NCI Yeast Anticancer Drug Screen. Data for the rad50 strain (AID 155);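 note: 0% = growth of vehicle-only cultures of the same strain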; conditions: S. cerevisiae rad50 strain growth inhibition, stronger effect = higher value
In short: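 Readout: growth inhibition relative to vehicle-treated cultures. Compound exposure was carried out in a genetically defined yeast strain deficient in DNA damage repair.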

[2] = NCI Yeast Anticancer Drug Screen. Data for the mec2-1 strain (AID 157); conditions: S. cerevisiae mec2-1 strain, stronger effect = higher value
In short: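 Growth inhibition is read against vehicle-treated controls after compound exposure of the mec2-1 yeast strain, which is defective in DNA damage repair or cell cycle control.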

[3] = NCI Yeast Anticancer Drug Screen. Data for the sgs1 mgt1 strain (AID 161);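 note: 0% = growth of cultures given vehicle only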; conditions: S. cerevisiae sgs1 mgt1 strain, stronger effect = higher value
In short: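 This yeast growth screen uses a strain with defined DNA-repair lesions; compound-treated growth is compared with vehicle-treated growth.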

[4] = NCI Yeast Anticancer Drug Screen. Data for the cln2 rad14 strain (AID 165);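 note: 0% = growth equal to vehicle treated cultures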; conditions: S. cerevisiae cln2 rad14 strain, stronger effect = higher value
In short: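 Growth inhibition, relative to vehicle-treated controls, is the read-out. The test organism is a yeast strain with defined genetic alterations, cln2 rad14.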

[5] = NCI Yeast Anticancer Drug Screen. Data for the bub3 strain (AID 167); conditions: S. cerevisiae bub3 mutant strain, stronger effect = higher value
In short: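 Readout: yeast growth inhibition, expressed relative to vehicle-only wells. The test organism is a mutant strain from a panel with lesions in DNA repair or checkpoint genes.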

[6] = NCI Yeast Anticancer Drug Screen. Data for the mlh1 rad18 strain (AID 175); conditions: S. cerevisiae mlh1 rad18 strain growth inhibition, stronger effect = higher value
In short: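 Cells of a genetically altered yeast strain, deficient in DNA damage repair, were treated with compound. Their growth was then compared with that of vehicle-treated cultures to give inhibition.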

[7] = at 5.0 µM (retest, dose inferred, filed as 0.5)
[8] = at 50.0 µM (retest, dose inferred, filed as 5.0)

For `CCCOC(=O)COc1ccccc1C(=O)OCCC`, the growth inhibition [1, 7] was 5%, the growth inhibition [1, 8] was 10% and the growth inhibition ([1]; at 50.0 µM) was -1.2%. For the same molecule, the growth inhibition [2, 7] was 2%, the growth inhibition [2, 8] was 7% and the growth inhibition ([2]; at 50.0 µM) was -15.5%. For the same molecule, the growth inhibition [3, 7] was 0%, the growth inhibition [3, 8] was 11% and the growth inhibition ([3]; at 50.0 µM) was 6%. For the same molecule, the growth inhibition [4, 7] was 13%, the growth inhibition [4, 8] was 15% and the growth inhibition ([4]; at 50.0 µM) was 14.9%. It also gave a growth inhibition [5, 7] of 10%, a growth inhibition [5, 8] of 44% and a growth inhibition ([5]; at 50.0 µM) of 23.2%. The growth inhibition [6, 7] was 0%, the growth inhibition [6, 8] was 13% and the growth inhibition ([6]; at 50.0 µM) was -11.4%.

With `CC1(C)CNCC(C)(OCc2ccccc2)C(=O)NC(C)(C)CNCC(C)(OCc2ccccc2)C(=O)N1` (stereo not given) the growth inhibition [1, 7] was -6%, the growth inhibition [1, 8] was -19% and the growth inhibition ([1]; at 50.0 µM) was -1.9%. It also gave a growth inhibition [2, 7] of -15%, a growth inhibition [2, 8] of -8% and a growth inhibition ([2]; at 50.0 µM) of -3.4%. The growth inhibition [3, 7] was -8%, the growth inhibition [3, 8] was 7% and the growth inhibition ([3]; at 50.0 µM) was -20.9%. It also gave a growth inhibition [4, 7] of -15%, a growth inhibition [4, 8] of -5% and a growth inhibition ([4]; at 50.0 µM) of 31.5%. For the same molecule, the growth inhibition [5, 7] was -10%, the growth inhibition [5, 8] was 3% and the growth inhibition ([5]; at 50.0 µM) was -68.2%. The growth inhibition [6, 7] was -10%, the growth inhibition [6, 8] was 6% and the growth inhibition ([6]; at 50.0 µM) was -10.4%.

For `COC(=O)C1=C(C)NC(C)=C(C(=O)OC)C1c1ccc(/[N+]([O-])=C/c2ccccc2)cc1`, the growth inhibition [1, 7] was 4%, the growth inhibition [1, 8] was 43% and the growth inhibition ([1]; at 50.0 µM) was 85% (active). The growth inhibition [2, 7] was 5%, the growth inhibition [2, 8] was 34% and the growth inhibition ([2]; at 50.0 µM) was 70.8% (active). The growth inhibition [3, 7] was 13%, the growth inhibition [3, 8] was 25% and the growth inhibition ([3]; at 50.0 µM) was 96.4% (active). It also gave a growth inhibition [4, 7] of -1%, a growth inhibition [4, 8] of 40% and a growth inhibition ([4]; at 50.0 µM) of 60.2%. For the same molecule, the growth inhibition [5, 7] was 17%, the growth inhibition [5, 8] was 74% (active) and the growth inhibition ([5]; at 50.0 µM) was 78.8% (active). For the same molecule, the growth inhibition [6, 7] was -7%, the growth inhibition [6, 8] was 67% and the growth inhibition ([6]; at 50.0 µM) was 93.2% (active).

With `Cc1ccc2ccc3ccc(C)nc3c2n1` the growth inhibition [1, 7] was 94% (active), the growth inhibition [1, 8] was 93% (active) and the growth inhibition ([1]; at 50.0 µM) was 95.1% (active). For the same molecule, the growth inhibition [2, 7] was 92% (active), the growth inhibition [2, 8] was 94% (active) and the growth inhibition ([2]; at 50.0 µM) was 96.3% (active). The growth inhibition [3, 7] was 93% (active), the growth inhibition [3, 8] was 96% (active) and the growth inhibition ([3]; at 50.0 µM) was 96.5% (active). The growth inhibition [4, 7] was 91% (active), the growth inhibition [4, 8] was 89% (active) and the growth inhibition ([4]; at 50.0 µM) was 94.3% (active). The growth inhibition [5, 7] was 96% (active), the growth inhibition [5, 8] was 94% (active) and the growth inhibition ([5]; at 50.0 µM) was 97% (active). For the same molecule, the growth inhibition [6, 7] was 94% (active), the growth inhibition [6, 8] was 94% (active) and the growth inhibition ([6]; at 50.0 µM) was 95.8% (active).

For `CC(c1ccccc1)[P+](c1ccccc1)(c1ccccc1)c1ccccc1` (stereo not given), the growth inhibition [1, 7] was 5%, the growth inhibition [1, 8] was 97% (active) and the growth inhibition ([1]; at 50.0 µM) was 97.8% (active). The growth inhibition [2, 7] was 13%, the growth inhibition [2, 8] was 97% (active) and the growth inhibition ([2]; at 50.0 µM) was 97.5% (active). For the same molecule, the growth inhibition [3, 7] was 11%, the growth inhibition [3, 8] was 98% (active) and the growth inhibition ([3]; at 50.0 µM) was 97.7% (active). For the same molecule, the growth inhibition [4, 7] was -4%, the growth inhibition [4, 8] was 95% (active) and the growth inhibition ([4]; at 50.0 µM) was 96.8% (active). The growth inhibition [5, 7] was 6%, the growth inhibition [5, 8] was 99% (active) and the growth inhibition ([5]; at 50.0 µM) was 96.1% (active). The growth inhibition [6, 7] was 16%, the growth inhibition [6, 8] was 97% (active) and the growth inhibition ([6]; at 50.0 µM) was 98% (active).

With `CCCCCC(/C=N/NC(N)=S)C(O)(C(F)(F)F)C(F)(F)F` (stereo not given) the growth inhibition [1, 7] was -21%, the growth inhibition [1, 8] was 51% and the growth inhibition ([1]; at 50.0 µM) was 77.6% (active). The growth inhibition [2, 7] was -17%, the growth inhibition [2, 8] was 47% and the growth inhibition ([2]; at 50.0 µM) was 62.4%. For the same molecule, the growth inhibition [3, 7] was -7%, the growth inhibition [3, 8] was 28% and the growth inhibition ([3]; at 50.0 µM) was 73% (active). The growth inhibition [4, 7] was -11%, the growth inhibition [4, 8] was 77% (active) and the growth inhibition ([4]; at 50.0 µM) was 61%. The growth inhibition [5, 7] was -11%, the growth inhibition [5, 8] was 77% (active) and the growth inhibition ([5]; at 50.0 µM) was 35%. The growth inhibition [6, 7] was -27%, the growth inhibition [6, 8] was 78% (active) and the growth inhibition ([6]; at 50.0 µM) was 67.9%.

For `Nc1nc(=Nc2ccccc2)ss1`, the growth inhibition [1, 7] was -12%, the growth inhibition [1, 8] was 99% (active) and the growth inhibition ([1]; at 50.0 µM) was 84.8% (active). The growth inhibition [2, 7] was 6%, the growth inhibition [2, 8] was 100% (active) and the growth inhibition ([2]; at 50.0 µM) was 71.1% (active). For the same molecule, the growth inhibition [3, 7] was 0%, the growth inhibition [3, 8] was 99% (active) and the growth inhibition ([3]; at 50.0 µM) was 86.5% (active). The growth inhibition [4, 7] was -7%, the growth inhibition [4, 8] was 99% (active) and the growth inhibition ([4]; at 50.0 µM) was 45.4%. The growth inhibition [5, 7] was -11%, the growth inhibition [5, 8] was 100% (active) and the growth inhibition ([5]; at 50.0 µM) was 57.5%. For the same molecule, the growth inhibition [6, 7] was 12%, the growth inhibition [6, 8] was 99% (active) and the growth inhibition ([6]; at 50.0 µM) was 78.7% (active).

Molecule `Cc1ccc(S(=O)(=O)NCCSCCSCCNS(=O)(=O)c2ccc(C)cc2)cc1` has a growth inhibition [1, 7] of -1%, a growth inhibition [1, 8] of -7% and a growth inhibition ([1]; at 50.0 µM) of 55.4%. For the same molecule, the growth inhibition [2, 7] was -2%, the growth inhibition [2, 8] was -8% and the growth inhibition ([2]; at 50.0 µM) was 92.2% (active). It also gave a growth inhibition [3, 7] of -2%, a growth inhibition [3, 8] of 1% and a growth inhibition ([3]; at 50.0 µM) of 50.5%. For the same molecule, the growth inhibition [4, 7] was -3%, the growth inhibition [4, 8] was -5% and the growth inhibition ([4]; at 50.0 µM) was 86.9% (active). The growth inhibition [5, 7] was 0%, the growth inhibition [5, 8] was -1% and the growth inhibition ([5]; at 50.0 µM) was 94.6% (active). For the same molecule, the growth inhibition [6, 7] was -2%, the growth inhibition [6, 8] was -2% and the growth inhibition ([6]; at 50.0 µM) was 55.2%.

For `COc1ccc(C(=O)OC(=O)c2ccc(OC)cc2)cc1`, the growth inhibition [1, 7] was 5%, the growth inhibition [1, 8] was 9% and the growth inhibition ([1]; at 50.0 µM) was 71.4% (active). The growth inhibition [2, 7] was -6%, the growth inhibition [2, 8] was 7% and the growth inhibition ([2]; at 50.0 µM) was 18.1%. For the same molecule, the growth inhibition [3, 7] was 2%, the growth inhibition [3, 8] was -70% and the growth inhibition ([3]; at 50.0 µM) was 22.1%. The growth inhibition [4, 7] was 4%, the growth inhibition [4, 8] was -4% and the growth inhibition ([4]; at 50.0 µM) was 6.05%. For the same molecule, the growth inhibition [5, 7] was -1%, the growth inhibition [5, 8] was 8% and the growth inhibition ([5]; at 50.0 µM) was 28.1%. For the same molecule, the growth inhibition [6, 7] was -10%, the growth inhibition [6, 8] was 16% and the growth inhibition ([6]; at 50.0 µM) was 74.4% (active).

`CCCCC(CC)(COC(C)=O)COC(C)=O` showed a growth inhibition [1, 7] of -3%, a growth inhibition [1, 8] of 0% and a growth inhibition ([1]; at 50.0 µM) of 7%. The growth inhibition [2, 7] was 1%, the growth inhibition [2, 8] was 2% and the growth inhibition ([2]; at 50.0 µM) was 12.7%. The growth inhibition [3, 7] was 3%, the growth inhibition [3, 8] was -1% and the growth inhibition ([3]; at 50.0 µM) was 2.6%. The growth inhibition [4, 7] was 2%, the growth inhibition [4, 8] was 5% and the growth inhibition ([4]; at 50.0 µM) was 42.5%. For the same molecule, the growth inhibition [5, 7] was 4%, the growth inhibition [5, 8] was 4% and the growth inhibition ([5]; at 50.0 µM) was -2%. It also gave a growth inhibition [6, 7] of 1%, a growth inhibition [6, 8] of -1% and a growth inhibition ([6]; at 50.0 µM) of -16.7%.
